# According to PubChem BioAssay (Tox21):
# Records with an inconclusive call do not appear. A call without a number means that no potency is given here. Activity calls are given as the source filed them. The call rests on the fitted dose curve.
# Biological target: Beta-2 adrenergic receptor (Homo sapiens) (UniProt P07550)
# Test: Adrenergic beta2 receptor (ADRB2) small molecule agonists, cell-based qHTS assay (AID 1963593)
# Conditions: CHO-ADRB2 cells, cAMP HTRF, 30 min; series mostly up to 92.4 µM
# From the text: National Center for Advancing Translational Sciences [NCATS]
# Division of Preclinical Innovation [DPI]
# U.S. Environmental Protection Agency [EPA]
# National Institutes of Environmental Health Sciences [NIEHS]
# National Toxicology Program [NTP]
# U.S. Food and Drug Administration [FDA]
# Beta adrenergic receptors (Beta-ARs) belong to the G-protein coupled receptor (GPCR) superfamily, includes three subtypes - beta1, beta2, and beta3. Beta1-AR is the predominant receptor subtype expressed in the heart, and beta2-AR is expressed in the kidney, lung, blood vessel and in the heart, and beta3 is found in the adipocytes. Beta1 and 2 ARs couple to Gs protein and elevate cyclic adenosine mono phosphate (cAMP), which activates protein kinase A and leads to the downstream signaling responsible for the physiological actions. Beta-AR agonists or antagonists are the most prescribed therapeutic agents for heart failure and asthma, and these were one of the first target receptors for the rational drug design. Tox21 10K compound library was screened using the cAMP-Gs dynamic assay (Cisbio Bioassays, Shelton, CT) to identify agonists/antagonists of the Gs-coupled human adrenergic, beta2 receptor (ADRB2) in the CHO-ADRB2 cell line (Codex BioSolutions, Inc. Gaithersburg, MD), which stably over-expresses ADRB2. The principle of cAMP-Gs dynamic assay is based on HTRF technology, which facilitates the fluorescence resonance energy transfer (FRET) between donor Europium cryptate and acceptor d2-labeled cAMP. The cAMP generated within cells competes with the red acceptor, d2-labled cAMP, for binding to the monoclonal anti-cAMP-cryptate (Europium donor). An increase in intracellular cAMP leads to the disruption of FRET signal, and the signal is inversely proportional to the cAMP concentration. Isoproterenol HCl (Sigma-Aldrich, St. Louis, MO) was used as a positive control in the screening.
# Tox21 Assay Protocol Summary:
# CHO-ADRB2 cells were dispensed at 1,000/well in 4uL assay medium into white/solid 1536-well plates (Greiner Bio-One North America Inc., Monroe, NC) using a Multidrop Combi dispenser (ThermoFisher Scientific, Waltham, MA). The assay plates were incubated at 37C and 5% CO2 for an overnight (18-20hr). Then positive control and test compounds dissolved in DMSO were transferred to the assay plates at 23nL using a Pintool station (Wako, San Diego, CA). Following the compound and positive control transfer, 1uL stimulation mix containing 100uM IBMX and 25uM Ro-20-1724 was added to each well of the assay plates using BioRAPTR Flying Reagent Dispenser (FRD, Beckman Coulter, Brea, CA). The assay plates were incubated at room temperature for 0.5hr. Then 2.5ul each d2-labled cAMP and anti-cAMP-cryptate solutions were added separately to each well of the assay plates using an FRD and the assay plates were incubated at room temperature for 1hr.
# Chain of Beta-2 adrenergic receptor (Homo sapiens) (P07550 whole entry, looked up): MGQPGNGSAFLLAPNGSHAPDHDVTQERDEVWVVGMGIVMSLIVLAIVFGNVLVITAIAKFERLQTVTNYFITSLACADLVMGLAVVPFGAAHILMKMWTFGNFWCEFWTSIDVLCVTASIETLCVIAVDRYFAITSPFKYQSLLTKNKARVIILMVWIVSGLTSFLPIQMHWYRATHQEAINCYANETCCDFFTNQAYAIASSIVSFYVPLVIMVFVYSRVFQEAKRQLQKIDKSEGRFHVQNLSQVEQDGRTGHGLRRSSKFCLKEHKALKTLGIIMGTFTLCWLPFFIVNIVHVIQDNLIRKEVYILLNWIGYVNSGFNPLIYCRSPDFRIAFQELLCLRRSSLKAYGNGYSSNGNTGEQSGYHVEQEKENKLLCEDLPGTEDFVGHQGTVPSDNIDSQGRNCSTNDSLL
row,Structure (SMILES),Potency
1,CCSC(=O)N(CC)CC,inactive
2,CC(COC(=O)c1ccccc1)OC(=O)c1ccccc1 (stereo not given),inactive
3,CC/C=C\CC1=C(C)CCC1=O,inactive
4,CCN(C=O)CC,inactive
5,CCCCCCCCCCCCI,inactive
6,O=C(O)/C=C/C(=O)O,inactive
7,CCCCCCCCCCCCCCCCCCOCC(O)CO (stereo not given),inactive
8,O=C(c1ccccc1O)c1ccccc1O,inactive
9,CNC(=O)c1c(I)c(NC(C)=O)c(I)c(C(=O)O)c1I,inactive
10,CN1CCCC1=O,inactive
11,CN(C(=O)c1c(O)c2ccccc2n(C)c1=O)c1ccccc1,inactive
12,Cn1cnc2c(F)c(Nc3ccc(Br)cc3Cl)c(C(=O)NOCCO)cc21,inactive
13,CN(C)C(=O)Oc1ccc[n+](C)c1,inactive
14,CCC(C)CO (stereo not given),inactive
15,Nc1c(Br)cc([N+](=O)[O-])cc1Br,inactive
16,CC(=O)OC[C@H]1O[C@@H](OC(C)=O)[C@H](OC(C)=O)[C@@H]1OC(C)=O,inactive
17,CN1N=C(C(N)=O)CCC1=O,inactive
18,CCC(=O)c1ccc(O)cc1,inactive
19,C[C@@H](O)[C@H]1C(=O)N2C(C(=O)O)=C([C@H]3CCCO3)S[C@H]12,inactive
20,CCCCCCC1(C)CCC(=O)O1 (stereo not given),inactive

row,Structure (SMILES),Potency
1,CCN(CC)c1ccc(C=O)c(O)c1,inactive
2,NS(=O)(=O)c1ccccc1Cl,inactive
3,CN/C(=C\[N+](=O)[O-])NCCSCc1ccc(CN(C)C)o1,inactive
4,O=C1OC(=O)c2c(Cl)c(Cl)c(Cl)c(Cl)c21,inactive
5,CCN(CC)c1ccc2c(C)cc(=O)oc2c1,inactive
6,CC(O)CCCCn1c(=O)c2c(ncn2C)n(C)c1=O (stereo not given),inactive
7,CC(C)CCCCOC(=O)c1ccccc1C(=O)OCCCCC(C)C,inactive
8,F[Si-2](F)(F)(F)(F)F,inactive
9,CC1CCC(C(C)C)C(O)C1 (stereo not given),inactive
10,CCC(CC)C(C)CCOC(C)=O (stereo not given),inactive
11,O=C1Nc2ccccc2C1=O,inactive
12,O=[Si]=O,inactive
13,C#CC(C)(O)CC(C)C (stereo not given),inactive
14,COc1ccc(Br)c(C)c1,inactive
15,Oc1ccc2c(c1)OC[C@@H](N1CCC(O)(c3ccc(F)cc3)CC1)[C@H]2O,inactive
16,CCCOC(C)=O,inactive
17,CCCCN(CCO)CCO,inactive
18,COc1ccc2cc1Oc1cc3c(cc1OC)CC[N+](C)(C)[C@H]3Cc1ccc(cc1)Oc1c(OC)c(OC)cc3c1[C@@H](C2)[N+](C)(C)CC3,inactive
19,CC1(C)C(=O)N(Br)C(=O)N1Cl,inactive
20,CC(C)(C)NC(=O)[C@@H]1CN(Cc2cccnc2)CCN1C[C@@H](O)C[C@@H](Cc1ccccc1)C(=O)N[C@H]1c2ccccc2C[C@H]1O,inactive
